This passage reports Potency results from PubChem BioAssay AID686978 (National Center for Advancing Translational Sciences (NCATS), 2013).

The whole screen tested about 420,000 compounds, of which about 64,000 (15%) were called active. Inconclusive results (about 27%) are left out. The call rests on the fitted dose curve; in most records, active means well fitted inhibition curve with a large enough effect; inconclusive means small, poorly fitted or top-dose-only effect; inactive means flat fitted curve, though single readings scatter. These entries were drawn from the full list. Where a call stands in place of a potency, no number is given.
Potency means the concentration at half of the fitted maximal effect.

This assay can be described thus: qHTS for Inhibitors of human tyrosyl-DNA phosphodiesterase 1 (TDP1): qHTS in cells in absence of CPT. Further: nearly all actives have a fitted effect of over 55% in size. The settings on record: DT40 Tdp1-/- hTDP1 cells, no CPT, ATP luminescence, 48 h; activity change, negative = growth inhibition: at 46.2 µM (top of the series). A digest of the protocol: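 Stably hTDP1-transfected Tdp1-null chicken DT40 cells were treated with library compounds minus camptothecin and grown for at least 48 hr at 37 °C, after which cellular ATP was quantified by luminescence.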
(In qHTS, concentration-response curves come from the screen itself.)
For the compound `CN(C)S(=O)(=O)c1cccc(-c2nn(-c3ccccc3)cc2/C=C2\SC(=S)N(CC(=O)O)C2=O)c1`, the Potency entry is “inactive”.
For `O=C(O)C1CCN(C(=O)OCc2ccccc2)CC1`, the Potency result is “inactive”.
For `CCOC(=O)N1CCC(=NNC(N)=O)CC1` the value was “inactive”.
For `Cc1ccc(NC(=O)Nc2nnc(-c3ccncc3)s2)cc1` the value was 11.6 µM (active); for `CN(NC(=O)c1ccccc1)c1nc2ccccc2nc1C(F)(F)F`, 7.31 µM (active).
The value for `CNc1cncc(-c2cccc(C(=O)N3CCOCC3)c2)n1` was “inactive”.
For the compound `COc1ccc2cc(S(=O)(=O)Nc3ccccn3)ccc2c1`, the Potency entry is “inactive”.
As to `CCc1ccc(Oc2coc3cc(O)ccc3c2=O)cc1`, the Potency entry is “inactive”.
Turning to `CNC(=O)c1ccc2nc(NC(C)=O)sc2c1`, the Potency result is “inactive”.
For `COc1ccc(C2c3c(C)nn(-c4ccccc4)c3NC(=O)N2c2ccccc2)cc1` (configuration not stated) the value was “inactive”.
The value for `Clc1cccc(Cl)c1Cn1nnc(-c2cccs2)n1` was “inactive”.
The value for `Cc1nn(C(C)(C)C)c(OC(=O)CC(C)C)c1S(=O)(=O)c1ccccc1` was “inactive”; that for `COc1ccc(Br)cc1/C=N/Nc1ccc(Cl)c(C(=O)O)c1` was “inactive”; that for `CC1CCCCN1C(=O)CCS(=O)(=O)Cc1ccccc1` (configuration not stated) was “inactive”.
With `COC(=O)c1ccc2nc(-c3cccc(Br)c3)c(Cc3ccccc3C(F)(F)F)n2c1`, the Potency entry is “inactive”.
For `CCOC(=O)N1CCN(Cc2nc(N)nc(Nc3ccc(C)cc3)n2)CC1` the value was “inactive”; for `CCC(=O)N1CCCc2ccccc21`, “inactive”; for `CSc1ccccc1NC(=O)c1ccc2c(c1)CCN2S(C)(=O)=O`, “inactive”.
The value for `CC(C)COc1ccc(C(=O)OCC(=O)NCCC2=CCCCC2)cc1` was “inactive”.
The value for `CCn1cc(C(=O)N2CC=C(c3ccccc3)CC2)c(=O)c2ccc(C)nc21` was “inactive”; that for `COCCn1c(=O)c(C)nc2cnc(N(C)C)nc21` was “inactive”; that for `Cc1ccc(S(=O)(=O)NC(C(=O)N2CCOCCOCCOCCOCC2)c2ccccc2)cc1` (configuration not stated) was “inactive”.
For `CN(CC(=O)NCCc1ccc(S(N)(=O)=O)cc1)CC(=O)Nc1ccc(F)c(F)c1F`, the Potency result was “inactive”.
For `CCOc1ccc(C(=O)N2CCN(CCc3ccccn3)CC2)cc1` the value was “inactive”.
Regarding `COc1ccc(C(=O)NNc2cc(C)nc(NNC(=O)c3ccc(OC)cc3)n2)cc1`, the Potency result was “inactive”.
For `Cn1nccc1/C=N\NC(=O)c1ccc(Cl)cc1` the value was “inactive”.
On to `COc1ccc2oc(C)c(NC(C)=O)c2c1`, for which the Potency result was “inactive”.
Take `CC(=O)Nc1ccc(NC(=O)CS(=O)(=O)c2cn(CC(=O)N3CCCCC3)c3ccccc23)cc1`: the Potency entry was “inactive”.
For `Cc1cc(C)n(-c2cc(Oc3ccccc3)ncn2)n1` the value was “inactive”; for `O=C(COC(=O)/C=C/c1cccc(Cl)c1)NCCc1ccccc1`, “inactive”.
The value for `COc1cc2ccccc2cc1C(=O)N1CCOCC1` was “inactive”; that for `CCN(CC)CCN1C(=O)C(=O)/C(=C(/O)c2ccc(OC)c(OC)c2)C1c1ccccn1` (configuration not stated) was “inactive”.
Consider `COc1ccc(C(=O)C2CCCN(S(=O)(=O)c3cccc(C)c3)C2)c(C)c1` (configuration not stated), for which the Potency is 18.4 µM (active).
The value for `COc1ccc(NC(=O)Cn2c(=O)cc(C)c3c(C)nn(-c4cccc(Cl)c4C)c32)cc1OC` was “inactive”.
For `COc1ccc(/C=C2/C(=O)N(c3ccccc3)N=C2C)c(OC)c1` the value was “inactive”; for `CSc1nc(C)nc(C2CC2)c1C#N`, “inactive”; for `ClC/C=C/C[n+]1ccccc1Cl`, “inactive”.
For `COCC1CCN(C(=O)C2CCC(=O)N(Cc3cccc(C(F)(F)F)c3)C2)CC1` (configuration not stated) the value was “inactive”.
As for `CCCc1nc2ccccc2c(=O)n1/N=C/c1ccc(O)c(O)c1`, the Potency was 16.4 µM (active).
For `O=C(COC(=O)c1ccc(F)cc1)NCCCc1ccccc1` the value was “inactive”.
For `COc1cc2c(cc1OC)CN(C(=O)c1cc(S(=O)(=O)N3CCCCC3)ccc1Cl)CC2` the value was 11.6 µM (active).
Consider `O=C1NC(O)CCN1C1CC(O)C(CO)O1` (configuration not stated), for which the Potency entry is “inactive”.
The value for `CC(=O)Nc1ccc(NC(=O)COc2ccc(-c3ccccc3)cc2)cc1` was “inactive”; that for `CCCCN(C)Cc1c(C)[nH]c2ccc(Cl)cc2c1=O` was “inactive”; that for `CS(=O)(=O)N(CC(=O)Nc1ccc(F)cc1)C1CCCCC1` was “inactive”.
Regarding `COc1ccc(NC(=O)CCCNC(=O)Cn2cnc3sc4c(c3c2=O)CCCC4)cc1OC`, the Potency entry is “inactive”.
With `Cc1ccc(-c2nc(C#N)c(NCCCn3ccnc3)o2)cc1`, the Potency entry was “inactive”.
For `O=C1CCCN1C(=O)COc1ccc([N+](=O)[O-])cc1` the value was “inactive”.
For `COc1cccc(CNC(=O)c2ccc3c(c2)sc2nc(-c4cccc(OC)c4)cn23)c1` the value was 4.11 µM (active).
For `O=C(NNC(=S)NCCCN1CCOCC1)c1ccncc1` the value was “inactive”; for `CCCC(=O)Nc1ncnc2c1ncn2[C@@H]1O[C@@H]2OP(=O)(O)OC[C@H]2[C@H]1OC(=O)CCC`, “inactive”.
As for `CCC(C(=O)NC(C)(C)C)n1c(-c2ccccc2)nc2ccccc21` (configuration not stated), the Potency was 18.4 µM (active).
As to `CN(CCc1ccccc1)c1ccc([N+](=O)[O-])cn1`, the Potency result was “inactive”.
On to `Brc1ccc2ncnc(NCc3cccnc3)c2c1`, for which the Potency is 20.6 µM (active).
The value for `Cc1cccc(-n2cnc(C(=O)Nc3cccnc3)c2)n1` was “inactive”; that for `Cc1cc(C)cc(OCC(=O)Nc2c(C(=O)c3ccccc3)oc3ccccc23)c1` was “inactive”; that for `Cc1ccc(NC(=O)CSc2nc3c(c(=O)[nH]2)CN(Cc2ccc4c(c2)OCO4)CC3)cc1C` was “inactive”.
For `CN(Cc1ccccc1)Cc1ccccc1F` the value was “inactive”; for `COc1cc(Br)cc(/C=N/c2ncn[nH]2)c1O`, “inactive”.
The value for `CC(=O)Nc1ccccc1C(=O)C(=O)Nc1ccc(F)cc1` was “inactive”; that for `CCSc1nnc(NC(=O)c2ccc(C)cc2)s1` was “inactive”; that for `c1ccc(Cc2c(-c3ccco3)nc3c4ccccc4ccn23)cc1` was 20.6 µM (active).
Regarding `COC(=O)c1c(NC(=O)c2ccccc2F)sc2c1C(C(=O)OC)CC2` (configuration not stated), the Potency was 11.6 µM (active).
For `O=C1c2ccccc2C(=O)N1c1cccc2ccccc12` the value was “inactive”; for `CN(CC(=O)NCc1ccc2c(c1)OCO2)CC(=O)Nc1ccc(F)c(F)c1F`, “inactive”.
For `NCCCCCC(=O)N/N=C/c1ccc2nccnc2c1` the value was “inactive”; for `Cc1noc(C)c1NC(=O)Nc1ccc2c(c1)C(=O)N([C@H](C)CO)C[C@H](C)[C@@H](CN(C)C(=O)Nc1ccc(C(F)(F)F)cc1)O2`, “inactive”.
The value for `CCOc1ccc(CN2CCN(Cc3ccc4cc(F)ccc4n3)CC2CCO)cc1` (configuration not stated) was 25.9 µM (active); that for `CCOc1ccc(OCC(=O)Nc2c3c(nn2C(C)(C)C)CS(=O)(=O)C3)cc1` was “inactive”; that for `CCOc1cc(/C=N/NC(=O)OC)ccc1OCCSc1ccc(Cl)cc1` was “inactive”.
Turning to `Cc1cccc(C(=O)OCC(=O)Nc2sc3c(c2C#N)CCC3)c1`, the Potency entry was “inactive”.
On to `COc1ccc(CCNc2cc(N3CCN(C(=O)c4ccccc4OC)CC3)ccc2[N+](=O)[O-])cc1OC`, for which the Potency was 9.2 µM (active).
For `O=C(Nc1ccc(C2CC2(Cl)Cl)cc1)c1cccc([N+](=O)[O-])c1` (configuration not stated) the value was 18.4 µM (active).
`CCc1ccc(C(=O)N2CCN(S(=O)(=O)c3sc(C(=O)O)c(C)c3C(=O)O)CC2)cc1`: the Potency entry was “inactive”.
The value for `CCCN(CCC)CCCNC(=O)CNC(=O)c1nn(-c2ccc(OC)cc2)c(=O)c2ccccc12` was “inactive”; that for `CCOC(=O)N1CCN(C(=O)COC(=O)c2cccc(S(C)(=O)=O)c2)CC1` was “inactive”; that for `O=C(Nc1cccc(-c2cccc(Cl)c2)c1)C1CCN(C2CCC2)CC1` was 23.1 µM (active).
For `Cc1noc(C)c1C(=O)N1CCOCC1` the value was “inactive”; for `C#CCOCCOCCOCCNc1nc(N2CCN(C(=O)[C@H](CCCCN)n3cc(CCC(=O)O)nn3)CC2)nc(N2CCN(C(=O)[C@H](CCCCN)n3cc(CC(C)O)nn3)CC2)n1` (some centres not stated), “inactive”; for `Cc1c(Cl)cccc1NC(=S)N(Cc1ccccc1)Cc1cccnc1`, “inactive”.
Consider `Cc1nc2ccccc2n1CC(=O)N/N=C/c1cccs1`, for which the Potency result was “inactive”.
The value for `CCOC(=O)c1cc2ccccc2n1CC(=O)c1ccccc1` was “inactive”.
For `COc1cccc(NC(=O)c2ccccc2SC)c1`, the Potency entry is “inactive”.
The value for `CS(=O)(=O)N(CC(=O)N1CCN(Cc2ccc3c(c2)OCO3)CC1)c1ccc2c(c1)OCO2` was “inactive”; that for `Cc1ccc(-c2nc(-c3cccnc3)sc2CC(=O)Nc2ccc(C)c(Cl)c2)cc1` was 23.1 µM (active); that for `COC(=O)c1sccc1N/N=C(\C)c1ccc(F)c(Cl)c1` was “inactive”.
For `O=C(Nc1ccc(N2CCN(C(=O)c3cccs3)CC2)cc1)c1cccnc1Cl` the value was “inactive”; for `Cc1nc(SCC(=O)Nc2cc(C)on2)c2c3c(sc2n1)CCCC3`, “inactive”; for `O=C(Nc1ccc(C(=O)O)cc1)/C(=C/c1ccc([N+](=O)[O-])cc1)NC(=O)c1ccccc1`, “inactive”.
For `COc1cc2c(cc1OC)CN(C(=O)c1cc(=O)c3ccccc3o1)CC2` the value was 3.26 µM (active); for `CN1CCN(C(=O)/C(=C\c2cccs2)NC(=O)c2cccs2)CC1`, “inactive”.
Regarding `CCCCN1C(N)=NC[C@@H]1Cc1ccccc1`, the Potency was 14.6 µM (active).
For `Cc1nnc(N2CCCC(C(=O)NCCN(C)C)C2)c2nn(-c3ccccc3)c(C)c12` (configuration not stated) the value was “inactive”.
As to `COC(=O)CSc1nnc(-c2cccnc2)o1`, the Potency result was “inactive”.
Regarding `O=C(O)CC(SCC(=O)Nc1ccc(Br)cc1)C(=O)O` (configuration not stated), the Potency result is “inactive”.
For `COC(=O)[C@]1(CC(C)C)N[C@H](c2ccc(SC3CCCCC3)cc2)[C@@H]2C(=O)N(C)C(=O)[C@@H]21` the value was 23.1 µM (active); for `COCCCN(C(=S)Nc1c(C)cc(C)cc1C)C(C)c1ccncc1` (configuration not stated), “inactive”.
Consider `COc1ccc(S(=O)(=O)N2CCSCC2)cc1`, for which the Potency entry is “inactive”.
With `O=C(CCS(=O)(=O)Cc1ccccc1)Nc1ccc2c(c1)OCCO2`, the Potency entry is “inactive”.
For `C=C1c2cccc(OC)c2O[C@H](C(=O)OCC)[C@@H]1CCCCCC` the value was “inactive”; for `Cc1cc(NC(=O)CSc2nc3ccccc3n2CC(C)C)no1`, “inactive”.
Regarding `COc1cccc(C(c2c(O)cc(C)n(Cc3ccco3)c2=O)N2CCN(c3ccccc3)CC2)c1` (configuration not stated), the Potency result was “inactive”.
For `COC(=O)c1ccc(COc2ccc(/C=C/C(=O)c3ccc(OC)c(CSCC(=O)O)c3)cc2OC)cc1` the value was “inactive”; for `CC(Nc1nc(N2CCCC2)nc2ccccc12)c1ccccc1` (configuration not stated), 20.6 µM (active).
For `O=[N+]([O-])c1ccc(NCCCO)c(C(F)(F)F)c1` the value was “inactive”; for `OC(COc1ccc2c(c1)CCC2)CN1CCN(c2cccc(Cl)c2)CC1` (configuration not stated), 18.4 µM (active); for `COc1ccc(S(=O)(=O)NCC(c2ccco2)N2CCOCC2)cc1` (configuration not stated), “inactive”.
The value for `Cc1ccc(C(=O)NC(=S)NCc2cccnc2)cc1` was “inactive”; that for `COc1ccc(N(C)C(=O)CCS(=O)(=O)c2cccc3nsnc23)cc1` was “inactive”.
For the compound `COc1ccccc1NC(=O)[C@H](COCc1ccccc1)NC(=O)OC(C)(C)C`, the Potency was 18.4 µM (active).
For `Cc1cccc(N2CCN(C3=C(c4ccccc4)C(=O)c4ccccc43)CC2)c1C` the value was 11.6 µM (active); for `CN(C)CCOc1cccc(Br)c1`, “inactive”.
